Records with an inconclusive call do not appear. Calls of active or inactive are those of the source. Unless noted, calls come from the whole dose curve.
What was measured:
[1] = Nuclear factor erythroid 2-related factor 2/antioxidant responsive element (Nrf2/ARE) small molecule agonists: qHTS cell viability counter screen in human keratinocytes (AID 1919968; active = well fitted curve in the direction sought with a large enough effect in the repeat runs; an effect the other way counts as inactive or inconclusive; note: nearly all actives have a fitted effect of over 55% in size; note: potency is the fitted concentration of half-maximal effect)
How it was run: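 Measured as CellTiter-Fluor fluorescence, this readout tracks cytotoxicity in the same wells as the ARE-luciferase screen. HaCaT reporter cells (1,500/well) received compounds after a 5 h pre-incubation and were exposed for 23 h.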

[2] = Nuclear factor erythroid 2-related factor 2/antioxidant responsive element (Nrf2/ARE) small molecule agonists: luciferase reporter gene qHTS assay in human keratinocytes (AID 1919969); note: nearly all actives have a fitted effect of over 35% in size; note: potency is the fitted concentration of half-maximal effect
[3] = biological target: Gonadotropin-releasing hormone receptor (Homo sapiens) (UniProt P30968); experiment: Human gonadotropin-releasing hormone receptor (GnRHR) small molecule agonists, calcium flux assay in GnRHR-HEK293 cells (AID 1920063); note: nearly all actives have a fitted effect of over 35% in size
How it was run: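 Fluorescence kinetics (480 nm excitation, 540 nm emission; 3 min, 1 s steps) report calcium mobilisation in human GnRHR-HEK293 cells in agonist mode. Dye incubation: 1 h, 37 C.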

[4] = biological target: KiSS-1 receptor (Homo sapiens) (UniProt Q969F8); experiment: Human kisspeptin (KISS1R) small molecule agonists, calcium flux assay in KISS1R-HEK293 cells (AID 1920064; active = well fitted curve in the direction sought with a large enough effect in the repeat runs; an effect the other way counts as inactive or inconclusive)
How it was run: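 Measures KISS1R agonism through calcium-sensitive dye fluorescence in stably transfected HEK293 cells, read for 3 min after pin-tool compound delivery; 15-point titrations in triplicate.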

[5] = G protein-coupled receptor (GPCR) small molecule agonists, calcium flux assay: HEK293 wild type cell line counter screen (AID 1920065)
How it was run: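 Readout: fluorescence at 480 nm excitation/540 nm emission, sampled at 1 s intervals for 3 min. Cells had been cultured 18 h, then dye-loaded 1 h at 37 C before compound or ATP addition.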

[6] = p53 small molecule agonists, cell-based qHTS assay with human liver microsomes (AID 1963577)
How it was run: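 p53RE-bla reporter cells were pre-incubated 5 h at 37 C, then treated with compounds plus human liver microsomes (0.5 mg/mL final) and NADPH (0.5 mg/mL final) for 16 h at 37 C. Beta-lactamase activity was read by LiveBLAzer fluorescence after 2 h at room temperature.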

[7] = p53 small molecule agonists, cell-based qHTS assay with rat liver microsomes (AID 1963578)
How it was run: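 p53RE-bla cells were exposed to compounds together with rat liver microsomes (0.5 mg/mL final) and NADPH (0.5 mg/mL final) for 16 h at 37 C, then read by LiveBLAzer beta-lactamase fluorescence after 2 h at room temperature.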

[8] = p53 small molecule agonists, cell-based qHTS assay with rat liver microsomes: qHTS cell viability counter screen (AID 1963580); note: nearly all actives have a fitted effect of over 45% in size
How it was run: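 In HCT-116 cells carrying a p53 response element-bla reporter, compounds were metabolically activated in situ by rat liver microsomes with NADPH over 16 h. Cell ATP content then served as the cytotoxicity measure.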

[9] = p53 small molecule agonists, cell-based qHTS assay: qHTS cell viability counter screen (AID 1963581); note: nearly all actives have a fitted effect of over 45% in size
How it was run: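 In the same plates used for the p53 bla reporter, HCT-116 cells given compounds for 16 h at 37 C received CellTiter-Glo; luminescence was recorded 30 min later at room temperature.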

[10] = p53 small molecule agonists, cell-based qHTS assay (AID 1963582; active = well fitted activation curve with a large enough effect in the signal ratio in the repeat runs, not every such curve was filed as active; the % refers to the signal ratio)
How it was run: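 Compounds are pin-transferred in DMSO onto p53RE-bla cells and incubated 16 h at 37 C. The B/G FRET beta-lactamase substrate is then applied for 2 h at RT and fluorescence recorded.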

[11] = biological target: 5-hydroxytryptamine receptor 2A (Homo sapiens) (UniProt P28223); experiment: 5-hydroxytryptamine receptor 2A (HTR2A) small molecule antagonists, cell-based qHTS assay (AID 1963586); note: nearly all actives have a fitted effect of over 45% in size
How it was run: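 Antagonist-mode intracellular calcium assay: DOI (4 nM) added after 5 min compound pre-incubation at room temperature to dye-loaded HTR2A-CHO cells. Fluorescence followed for 3 min, sampled every second.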

[12] = biological target: 5-hydroxytryptamine receptor 2A (Homo sapiens) (UniProt P28223); experiment: 5-hydroxytryptamine receptor 2A (HTR2A) small molecule agonists, cell-based qHTS assay (AID 1963587); note: nearly all actives have a fitted effect of over 30% in size
How it was run: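 HTR2A-CHO cells, plated 18 h at 37 C/5% CO2, dye-loaded 1 h at 37 C; compounds in DMSO added by pin tool (agonist mode). Intracellular calcium flux read as kinetic fluorescence on FDSS over 2 min at 1 s intervals.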

[13] = biological target: Muscarinic acetylcholine receptor M1 (Homo sapiens) (UniProt P11229); experiment: Cholinergic receptor muscarinic 1 (CHRM1) small molecule antagonists, cell-based qHTS assay (AID 1963588); note: nearly all actives have a fitted effect of over 40% in size; note: potency is the fitted concentration of half-maximal effect
How it was run: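 CHRM1-CHO calcium-flux assay, antagonist mode. Cells were seeded 18 h, dye-loaded 1 h at 37 C and given compound for 5 min at RT, then acetylcholine was added at 50nM. FDSS fluorescence was read 3 min; 15 concentrations, three runs.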

[14] = biological target: Muscarinic acetylcholine receptor M1 (Homo sapiens) (UniProt P11229); experiment: Cholinergic receptor muscarinic 1 (CHRM1) small molecule agonists, cell-based qHTS assay (AID 1963589); note: nearly all actives have a fitted effect of over 35% in size
How it was run: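 Each compound was tested at 15 concentrations across three independent runs on dye-loaded CHO cells stably expressing human CHRM1, reading intracellular calcium fluorescence kinetically at 1 sec intervals.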

[15] = cAMP Responsive Elements (CRE) small molecule agonists, cell-based qHTS assay (AID 1963590)
How it was run: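 Cell line: CRE-bla HEK 293T; medium DMEM/10% dialyzed FBS/0.1 mM NEAA/1 mM pyruvate/25 mM HEPES; 3 h compound exposure; beta-lactamase FRET readout after 2 h substrate loading at RT.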

[16] = biological target: Beta-2 adrenergic receptor (Homo sapiens) (UniProt P07550); experiment: Adrenergic beta2 receptor (ADRB2) small molecule antagonists, cell-based qHTS assay (AID 1963592); note: series mostly up to about 92 µM; nearly all actives have a fitted effect of over 50% in size
How it was run: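 Cells (CHO, stable ADRB2 overexpression) incubated 18-20hr at 37C; compounds added from DMSO; agonist mix (1nM isoproterenol, 100uM IBMX, 25uM Ro-20-1724) added; 0.5hr RT; d2-cAMP and anti-cAMP-cryptate added; 1hr RT; 665/615 nm read.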

[17] = biological target: Beta-2 adrenergic receptor (Homo sapiens) (UniProt P07550); experiment: Adrenergic beta2 receptor (ADRB2) small molecule agonists, cell-based qHTS assay (AID 1963593);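 note: CHO cells stably overexpressing human ADRB2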
How it was run: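 CHO cells stably over-expressing ADRB2 were plated overnight at 37C, then dosed with compounds plus a stimulation mix containing 100uM IBMX and 25uM Ro-20-1724 for 0.5hr at room temperature. cAMP was measured by HTRF competition, 1hr.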

[18] = biological target: D(2) dopamine receptor (Homo sapiens) (UniProt P14416); experiment: Dopamine D2 receptor (DRD2) small molecule agonists, cell-based qHTS assay (AID 1963594); note: nearly all actives have a fitted effect of over 35% in size
How it was run: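 HEK293 cells stably expressing DRD2 were cultured 24 h at 37 C, then given Ro20-1724 (0.1 mM final) and compounds for 10 min at room temperature. NKH477 (200nM) was then added for 30 min. cAMP was read by HTRF.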

[19] = biological target: D(2) dopamine receptor (Homo sapiens) (UniProt P14416); experiment: Dopamine D2 receptor (DRD2) small molecule antagonists, cell-based qHTS assay (AID 1963595; active = well fitted inhibition curve with a large enough effect in the signal ratio in the repeat runs, with a control signal flat; the % refers to the signal ratio)
How it was run: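 Human DRD2 antagonist qHTS measuring cAMP by HTRF. The cells are exposed to compound for 10 min, then to NKH477 (200 nM) and quinpirole (12 nM) for 30 min at RT, with Ro20-1724 (0.1 mM) present throughout.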

[20] = cAMP Responsive Elements (CRE) small molecule antagonists, cell-based qHTS assay (AID 1963591; active = well fitted inhibition curve with a large enough effect in the signal ratio in the repeat runs, not every such curve was filed as active; the % refers to the signal ratio)
How it was run: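 Inhibition of NKH477-driven (0.25 uM final) CRE-beta-lactamase signal in HEK293T cells, 3 h compound exposure at 37 °C, detected by FRET substrate fluorescence.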
% is set by controls: 0 for no effect and ±100 for the full control effect.

Chain of Gonadotropin-releasing hormone receptor (Homo sapiens) (P30968 whole entry, looked up): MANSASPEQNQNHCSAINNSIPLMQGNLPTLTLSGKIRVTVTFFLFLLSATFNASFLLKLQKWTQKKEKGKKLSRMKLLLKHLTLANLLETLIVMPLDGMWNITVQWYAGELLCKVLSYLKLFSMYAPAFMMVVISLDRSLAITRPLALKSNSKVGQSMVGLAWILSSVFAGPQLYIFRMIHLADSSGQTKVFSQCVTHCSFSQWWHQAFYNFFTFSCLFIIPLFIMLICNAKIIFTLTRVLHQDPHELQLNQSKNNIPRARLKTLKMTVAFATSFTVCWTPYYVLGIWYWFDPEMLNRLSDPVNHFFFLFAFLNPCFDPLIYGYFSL
Chain of D(2) dopamine receptor (Homo sapiens) (P14416 whole entry, looked up): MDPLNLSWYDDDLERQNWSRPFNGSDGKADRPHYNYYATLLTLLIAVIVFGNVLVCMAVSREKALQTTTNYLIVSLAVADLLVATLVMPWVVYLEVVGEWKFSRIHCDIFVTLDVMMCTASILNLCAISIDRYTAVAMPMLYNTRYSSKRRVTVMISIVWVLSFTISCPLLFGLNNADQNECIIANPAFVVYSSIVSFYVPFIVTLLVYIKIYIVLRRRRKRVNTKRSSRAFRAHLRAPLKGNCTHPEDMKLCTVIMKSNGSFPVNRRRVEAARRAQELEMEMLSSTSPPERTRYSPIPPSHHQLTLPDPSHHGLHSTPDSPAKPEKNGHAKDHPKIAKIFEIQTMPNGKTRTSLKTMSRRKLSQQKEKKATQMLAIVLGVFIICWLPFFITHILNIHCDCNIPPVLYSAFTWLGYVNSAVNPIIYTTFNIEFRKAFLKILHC
Chain of Muscarinic acetylcholine receptor M1 (Homo sapiens) (P11229 whole entry, looked up): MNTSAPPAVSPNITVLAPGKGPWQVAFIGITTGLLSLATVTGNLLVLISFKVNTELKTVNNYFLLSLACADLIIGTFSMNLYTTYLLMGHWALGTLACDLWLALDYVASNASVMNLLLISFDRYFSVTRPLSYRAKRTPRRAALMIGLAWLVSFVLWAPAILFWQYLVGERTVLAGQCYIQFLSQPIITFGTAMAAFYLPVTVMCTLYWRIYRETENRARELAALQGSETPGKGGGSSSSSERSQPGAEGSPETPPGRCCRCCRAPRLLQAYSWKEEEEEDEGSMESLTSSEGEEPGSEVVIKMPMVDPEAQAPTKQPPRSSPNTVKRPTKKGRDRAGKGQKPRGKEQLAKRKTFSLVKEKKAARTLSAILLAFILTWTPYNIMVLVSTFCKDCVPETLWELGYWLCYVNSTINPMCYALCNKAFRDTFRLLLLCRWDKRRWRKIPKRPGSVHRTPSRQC
Chain of Beta-2 adrenergic receptor (Homo sapiens) (P07550 whole entry, looked up): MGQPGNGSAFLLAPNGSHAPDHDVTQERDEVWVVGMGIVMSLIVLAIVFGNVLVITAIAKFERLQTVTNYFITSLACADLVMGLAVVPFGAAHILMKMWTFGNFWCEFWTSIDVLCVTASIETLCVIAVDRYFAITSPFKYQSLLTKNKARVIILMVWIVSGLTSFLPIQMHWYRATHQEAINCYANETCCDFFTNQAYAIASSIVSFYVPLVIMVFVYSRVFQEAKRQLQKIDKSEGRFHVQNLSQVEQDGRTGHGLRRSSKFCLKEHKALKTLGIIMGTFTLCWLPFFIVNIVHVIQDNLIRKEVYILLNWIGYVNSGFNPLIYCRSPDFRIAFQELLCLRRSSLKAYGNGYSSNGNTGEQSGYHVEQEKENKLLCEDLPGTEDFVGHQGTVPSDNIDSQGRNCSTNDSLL
Chain of 5-hydroxytryptamine receptor 2A (Homo sapiens) (P28223 whole entry, looked up): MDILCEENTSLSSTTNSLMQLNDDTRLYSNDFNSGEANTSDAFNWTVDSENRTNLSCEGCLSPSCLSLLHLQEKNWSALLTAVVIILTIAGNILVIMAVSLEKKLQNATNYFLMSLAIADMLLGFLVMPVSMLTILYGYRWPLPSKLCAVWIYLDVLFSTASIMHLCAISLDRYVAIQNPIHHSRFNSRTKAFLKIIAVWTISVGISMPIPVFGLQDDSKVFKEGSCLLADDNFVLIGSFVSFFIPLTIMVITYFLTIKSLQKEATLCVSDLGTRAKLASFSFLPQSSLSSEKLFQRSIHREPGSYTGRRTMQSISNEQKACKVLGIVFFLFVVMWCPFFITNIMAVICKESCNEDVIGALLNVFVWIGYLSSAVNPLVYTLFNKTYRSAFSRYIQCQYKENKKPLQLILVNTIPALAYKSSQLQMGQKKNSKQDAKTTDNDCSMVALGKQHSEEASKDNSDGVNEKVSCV
Chain of KiSS-1 receptor (Homo sapiens) (Q969F8 whole entry, looked up): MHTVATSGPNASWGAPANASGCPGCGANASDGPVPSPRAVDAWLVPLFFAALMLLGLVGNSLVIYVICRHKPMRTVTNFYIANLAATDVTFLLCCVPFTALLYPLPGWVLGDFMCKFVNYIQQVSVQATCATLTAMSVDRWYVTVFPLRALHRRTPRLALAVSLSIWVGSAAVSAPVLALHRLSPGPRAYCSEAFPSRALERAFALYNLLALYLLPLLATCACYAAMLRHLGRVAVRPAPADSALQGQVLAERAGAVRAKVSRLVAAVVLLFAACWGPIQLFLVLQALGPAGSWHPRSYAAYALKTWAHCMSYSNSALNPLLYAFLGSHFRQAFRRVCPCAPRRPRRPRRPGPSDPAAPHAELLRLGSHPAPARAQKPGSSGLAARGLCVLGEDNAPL

O=C(O)c1cccc(C(=O)O)c1C(=O)O
inactive: Potency [1] | Potency [2] | Potency [3] | outcome [4] | outcome [5] | Potency [6] | Potency [7] | Potency [8] | Potency [9] | Potency [10] | Potency [11] | Potency [12] | Potency [13] | Potency [14] | Potency [15] | Potency [16] | Potency [17] | Potency [18] | Potency [19]

COc1cc2c(N3CCN(C(=O)Nc4ccc(OC(C)C)cc4)CC3)ncnc2cc1OCCCN1CCCCC1
active: Potency [1] 23.7 µM
inactive: Potency [2] | Potency [3] | outcome [4] | outcome [5] | Potency [6] | Potency [7] | Potency [8] | Potency [9] | Potency [10] | Potency [11] | Potency [12] | Potency [13] | Potency [14] | Potency [20] | Potency [16] | Potency [18]

Nc1ccc(NC(=O)c2ccc(N)cc2)cc1
inactive: Potency [1] | Potency [2] | Potency [3] | outcome [4] | outcome [5] | Potency [6] | Potency [7] | Potency [8] | Potency [9] | Potency [10] | Potency [11] | Potency [12] | Potency [13] | Potency [14] | Potency [15] | Potency [20] | Potency [18]

Cc1nc(-c2ccc(Cl)cc2)oc1COC(C)(C)C(=O)O
inactive: Potency [1] | Potency [2] | Potency [3] | outcome [4] | outcome [5] | Potency [6] | Potency [7] | Potency [8] | Potency [9] | Potency [10] | Potency [11] | Potency [12] | Potency [13] | Potency [14] | Potency [20] | Potency [16] | Potency [17] | Potency [18] | Potency [19]

CCOCC(O)COc1ccc(NC(=O)CC[S+](C)C)cc1 (centres undefined)
inactive: Potency [1] | Potency [2] | Potency [3] | outcome [4] | outcome [5] | Potency [6] | Potency [7] | Potency [8] | Potency [9] | Potency [10] | Potency [11] | Potency [12] | Potency [13] | Potency [14] | Potency [15] | Potency [20] | Potency [17] | Potency [19]

COc1cc2c(cc1N)oc1ccccc12
inactive: Potency [1] | Potency [3] | outcome [4] | outcome [5] | Potency [6] | Potency [7] | Potency [8] | Potency [9] | Potency [10] | Potency [11] | Potency [12] | Potency [13] | Potency [14] | Potency [15] | Potency [20] | Potency [18] | Potency [19]
active: Potency [2] 62.4 µM

CCCC(=O)C(=O)O
inactive: Potency [1] | Potency [2] | Potency [3] | outcome [4] | outcome [5] | Potency [6] | Potency [7] | Potency [8] | Potency [9] | Potency [10] | Potency [11] | Potency [12] | Potency [14] | Potency [15] | Potency [20] | Potency [16] | Potency [18] | Potency [19]
active: Potency [13] 10.6 µM

CCC(C)C(=O)OC (centres undefined)
inactive: Potency [1] | Potency [2] | Potency [3] | outcome [4] | outcome [5] | Potency [6] | Potency [7] | Potency [8] | Potency [9] | Potency [10] | Potency [11] | Potency [12] | Potency [13] | Potency [14] | Potency [15] | Potency [20] | Potency [16] | Potency [18] | Potency [19]

O=c1cc(-c2ccccc2)oc2ccc3ccccc3c12
active: Potency [2] 0.486 µM
inactive: Potency [1] | Potency [3] | outcome [4] | outcome [5] | Potency [6] | Potency [7] | Potency [18] | Potency [19]

CC1OCCC1=O (centres undefined)
inactive: Potency [1] | Potency [2] | Potency [3] | outcome [4] | outcome [5] | Potency [6] | Potency [7] | Potency [8] | Potency [9] | Potency [10] | Potency [11] | Potency [12] | Potency [13] | Potency [14] | Potency [15] | Potency [20] | Potency [16] | Potency [18] | Potency [19]

Clc1ccc(C(Cn2ccnc2)OCc2c(Cl)cccc2Cl)c(Cl)c1 (centres undefined)
inactive: Potency [3] | outcome [4] | outcome [5] | Potency [6] | Potency [7] | Potency [15] | Potency [16] | Potency [17] | Potency [18] | Potency [19]
active: Potency [1] 23.7 µM | Potency [2] 11.9 µM

S=C(SSSSSSC(=S)N1CCCCC1)N1CCCCC1
active: Potency [1] 0.134 µM
inactive: activity, positive = activation [2] -39.1% [at 19 µM] | activity change [3] 9.84% [at 11.8 µM, hits give high values] | activation [4] 1.75% [at 15.8 µM] | activation [5] 0.115% [at 11.8 µM] | activation [6] -17.2% [at 13.5 µM] | activation [7] -7.65% [at 13.6 µM] | activity change, negative = cytotoxicity [8] -21.4% [at 13.5 µM] | activity change, negative = cytotoxicity [9] 9.63% [at 13.5 µM] | activation [10] -6.37% [at 13.5 µM] | activity, negative = inhibition [11] -4.42% [at 12.7 µM] | activation [12] 13.8% [at 15.9 µM] | activity, negative = inhibition [13] -12.9% [at 12.6 µM] | activation [14] 2.41% [at 15.8 µM] | activation [15] -0.287% [at 19 µM] | activity change, negative = inhibition [16] 8.1% [at 19 µM] | activation [18] -0.326% [at 19 µM] | activity change, negative = inhibition [19] 1.15% [at 18.9 µM]

CC(C)CCCCCCc1ccc(OCCOCCO)cc1
inactive: Potency [1] | Potency [2] | Potency [3] | outcome [4] | outcome [5] | Potency [6] | Potency [7] | Potency [8] | Potency [9] | Potency [10] | Potency [11] | Potency [12] | Potency [13] | Potency [14] | Potency [15] | Potency [20] | Potency [16] | Potency [17] | Potency [18] | Potency [19]
